Measured values taken from PubChem BioAssay AID504376 (National Center for Advancing Translational Sciences (NCATS), 2011).
The source made the active and inactive calls. How the calls were made is not given here.

Assay: Clonogenic survival assay for Identifying a Potential Treatment of Ataxia-Telangiectasia:SAR for Probe
Conditions: ATM-null F2111 fibroblasts, NCS clonogenic survival, 14 d
From the text: NIH Chemical Genomics Center [NCGC] NIH Molecular Libraries Probe Centers Network [MLPCN] MLPCN Grant: MH089030-01 Assay Submitter (PI): Wei Zheng and Yosef Shiloh Ataxia-telangiectasia (A-T) is a devastating and progressive disease for which, there is no cure. Although A-T is a multisystem disease, it is stereotyped characterized by its neurological symptoms such as truncal ataxia, due to cerebellar cortical degeneration of the Purkinje and granule cells. Other symptoms of A-T are telangiectasias (dilated blood vessels), primary immunodeficiency, marked sensitivity to ionizing radiation (IR), chromosomal instability and predisposition to cancer. The underlying genetic cause of A-T is null mutations in the ATM (A-T mutated) gene. ATM is a nuclear serine/threonine kinase that functions as a master regulator of the cellular responses to double strand breaks (DSBs) in the DNA. Upon activation by DSBs, ATM phosphorylates a plethora of downstream targets, including KAP-1 on […]. KAP-1 phosphorylation occurs shortly in response to DSBs and mediates global chromatin relaxation, which facilitates DSB repair. To screen for small molecules that will compensate for the loss of ATM in cells derived from A-T patients, we monitored KAP-1 phosphorylation as a readout for ATM-like activity using an AlphaLISA assay. Active compounds should protect the A-T cells from the damage by NCS treatment and form normal colonies.
ATM null (F2111) cells are treated with various doses of the radiomimetic drug neocarzinostatin (NCS) and plated at densities of 200-5000 cells/[…]. 24 hr later the cells were either treated or not treated with Rottlerin, and 30 min later NCS was added for an additional 30 minutes. Then the medium was replaced with fresh medium and plates were incubated for 14 days until colonies could be visualized. After fourteen days, the cultures are fixed and stained and colonies scored manually. Colony survival in absence of NCS was normalized to 100% survival for each compound concentration.

CC(=O)c1c(O)c(C)c(O)c(Cc2c(O)c3c(c(C(=O)/C=C/c4ccccc4)c2O)OC(C)(C)C=C3)c1O
survival (at 30 µM, stronger effect = higher value): 43% (active) | survival (measured here: 10 ng/ml NCS, no compound): 35% | survival (measured here: 20 ng/ml NCS, at 30 µM, stronger effect = higher value): 33% | survival (measured here: 40 ng/ml NCS, at 30 µM, stronger effect = higher value): 15%
